Read-out in assay [1]: Monokine induced gamma interferon (MIG), CXCL9 (gene 4283)
As to the kind of experiment: BSK_SAg_MIG: BioMAP Diversity Plus: SAg Assay for Monokine induced gamma interferon (MIG) Biomarker Activity (AID 2283092). Particulars: primary human HUVEC with PBMC; actives raise or lower the signal. In short, it runs like this: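 Endothelial cells and PBMC were co-cultured, exposed to test chemicals, and sampled 24 h later. MIG was measured by ELISA, and responses were fitted in both directions relative to DMSO.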

Assay [2] is described as follows: BSK_SAg_PBMCCytotoxicity: PBMC Cytotoxicity Assessment in the BioMAP Diversity Plus: SAg Assay (AID 2283093).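 For AC50: PBMC superantigen activated with SEB plus TSST-1 one hour after compound addition.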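 Note: PBMC viability measured as Alamar Blue reduction fluorescence at 546/580 nm; fitted both ways against DMSO so a hit may be loss or gain of signal.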 Particulars: primary human HUVEC with PBMC. In short, it runs like this:
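Compound added to 75,000 PBMC/well for 1 h; SEB and TSST-1 then added at 20 ng/mL final each; 90 h incubation; Alamar Blue 6 h; read 546/580 nm ex/em. Activity fitted bidirectionally relative to DMSO baseline.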

Read-out in assay [3]: Interleukin-8 (IL8), CXCL8 (gene 3576)
As to the kind of experiment: BSK_SAg_IL8: BioMAP Diversity Plus: SAg Assay for Interleukin-8 (IL8) Biomarker Activity (AID 2283094). Particulars: primary human HUVEC with PBMC; actives raise or lower the signal. In short, it runs like this: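 ELISA read-out of IL-8 in a primary human vascular co-culture (umbilical vein endothelium plus PBMC), taken 24 h after compound addition. Values derive from bidirectional fits against DMSO negative controls.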

A short description of assay [4]: BSK_SAg_Proliferation: Cell Proliferation Assessment in the BioMAP Diversity Plus: SAg Assay (AID 2283095).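 Note: relative cell number as total protein by SRB absorbance in sub-confluent culture.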 Particulars: primary human HUVEC with PBMC. In short, it runs like this: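 Cells (endothelium plus PBMC, human primary) were dosed with chemical, cultured 96 h, fixed in 10% TCA and stained with 0.1% SRB. Absorbance at 560 nm gave relative protein, fitted bidirectionally relative to DMSO.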

A short description of assay [5]: BSK_SAg_SRB: Viability Assessment in the BioMAP Diversity Plus: SAg Assay (AID 2283096).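 Note: cells read one day after compound addition; hits may be either gain or loss of signal compared with DMSO.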 As to conditions: primary human HUVEC with PBMC. Put shortly: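 Total protein by sulforhodamine B staining, 24 h after dosing, in HUVEC–PBMC co-culture; DMSO-referenced bidirectional fitting.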
For assay [6], the target named is human CYP2C8, CYP2C8 (gene 1558) (UniProt P10632). As to the kind of experiment: NVS_ADME_hCYP2C8: NovaScreen (NVS) CYP450-related Enzyme Activity (ADME) Assay for human CYP2C8 (AID 2283104). In short, it runs like this:
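Recombinant human CYP2C8 with fluorogenic substrate, 0.5 h, fluorescence intensity; signal loss fitted versus acetonitrile. Screened in duplicate at 10 uM, then actives run in concentration-response up to 20 uM.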

Assay [7] addresses human CYP2D6, CYP2D6 (gene 1565) (UniProt P10635). As to the kind of experiment: NVS_ADME_hCYP2D6: NovaScreen (NVS) CYP450-related Enzyme Activity (ADME) Assay for human CYP2D6 (AID 2283107; active = hit-call score of the fitted dose curve at least 0.9, where 1 is the maximum). In short, it runs like this: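 Cell-free assay using recombinant human CYP2D6 expressed in insect cells, with a fluorogenic substrate read after 1 h. Primary screen in duplicate at 10 uM; actives followed up in concentration series. Loss of signal fitted relative to acetonitrile.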

Assay [8] addresses Cytochrome P450 2C19 (Homo sapiens) (UniProt P33261). As to the kind of experiment: NVS_ADME_hCYP2C19: NovaScreen (NVS) CYP450-related Enzyme Activity (ADME) Assay for human CYP2C19 (AID 2283113; active = hit-call score of the fitted dose curve at least 0.9, where 1 is the maximum;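 for AC50: potency for inhibition seen as loss of fluorescent signal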). In short, it runs like this: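 Cell-free recombinant human CYP2C19 from insect cells, fluorescent substrate; activity read by fluorescence intensity 1 h after dosing. Primary screen in duplicate at 10 uM; actives retested in concentration series. Signal loss versus acetonitrile negative control.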

Assay [9] addresses human CYP19A1, CYP19A1 (gene 1588) (UniProt P11511). As to the kind of experiment: NVS_ADME_hCYP19A1: NovaScreen (NVS) CYP450-related Enzyme Activity (ADME) Assay for human CYP19A1 (AID 2283098; active = hit-call score of the fitted dose curve at least 0.9, where 1 is the maximum;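 for AC50: potency for inhibitors seen as loss of fluorescent enzyme signal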). Put shortly:
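Biochem, cell-free; recombinant enzyme + specific substrate; fluorescence intensity at 0.5 h post-dose; 10 uM duplicate primary, conc. series for actives; acetonitrile = negative control/baseline; positive and negative controls on every plate.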

The target in assay [10] is human CYP1A1, CYP1A1 (gene 1543) (UniProt P04798). The assay is described as follows: NVS_ADME_hCYP1A1: NovaScreen (NVS) CYP450-related Enzyme Activity (ADME) Assay for human CYP1A1 (AID 2283100; active = hit-call score of the fitted dose curve at least 0.9, where 1 is the maximum). In short, it runs like this:
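Recombinant CYP1A1 with a fluorogenic substrate, cell-free, read 1 h after dosing; acetonitrile as negative control. Single-concentration screen at 10 uM in duplicate, then concentration-response up to 20 uM for chemicals meeting ~30% inhibition threshold.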

The target in assay [11] is human CYP2B6, CYP2B6 (gene 1555) (UniProt P20813). As to the kind of experiment: NVS_ADME_hCYP2B6: NovaScreen (NVS) CYP450-related Enzyme Activity (ADME) Assay for human CYP2B6 (AID 2283101; active = hit-call score of the fitted dose curve at least 0.9, where 1 is the maximum). Put shortly:
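Cell-free recombinant enzyme assay with a fluorogenic substrate; fluorescence intensity read 1 hour after dosing. Loss of signal relative to acetonitrile negative control indicates inhibition. Primary screen run in duplicate at 10 uM, actives then tested in concentration series.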

In assay [12] the target is human CYP1A2, CYP1A2 (gene 1544) (UniProt P05177). As to the kind of experiment: NVS_ADME_hCYP1A2: NovaScreen (NVS) CYP450-related Enzyme Activity (ADME) Assay for human CYP1A2 (AID 2283102; active = hit-call score of the fitted dose curve at least 0.9, where 1 is the maximum). In short, it runs like this: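 Recombinant human CYP1A2 from insect cells, cell-free, fluorogenic substrate; read 0.5 h after dosing with loss of fluorescence signal indicating inhibition. Primary screen in duplicate at 10 uM, acetonitrile as negative control.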

For assay [13], the target named is Cytochrome P450 2C18 (Homo sapiens) (UniProt P33260). The assay is described as follows: NVS_ADME_hCYP2C18: NovaScreen (NVS) CYP450-related Enzyme Activity (ADME) Assay for human CYP2C18 (AID 2283103). In short, it runs like this: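 Cell-free recombinant human CYP2C18 with fluorogenic substrate; fluorescence intensity read 0.5 h after dosing. Single-point screen at 10 uM in duplicate, then concentration-response up to 20 uM; loss of signal fitted against acetonitrile baseline.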

Assay [14] addresses Cytochrome P450 3A4 (Homo sapiens) (UniProt P08684). As to the kind of experiment: NVS_ADME_hCYP3A4: NovaScreen (NVS) CYP450-related Enzyme Activity (ADME) Assay for human CYP3A4 (AID 2283110; active = hit-call score of the fitted dose curve at least 0.9, where 1 is the maximum). Put shortly: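 Compounds were first screened in duplicate at 10 uM against recombinant CYP3A4 produced in insect cells, then actives were run in concentration series. Enzyme activity was measured by fluorescence after 0.33 hour, with acetonitrile as baseline.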

Assay [15] concerns the target rat CYP2A1, Cyp2a1 (gene 24894) (UniProt P11711). As to the kind of experiment: NVS_ADME_rCYP2A1: NovaScreen (NVS) CYP450-related Enzyme Activity (ADME) Assay for rat CYP2A1 (AID 2283114). In short, it runs like this: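 Recombinant rat CYP2A1, cell-free, fluorogenic substrate turnover read by fluorescence intensity 0.75 h after dosing. Primary screen at 10 uM in duplicate; actives rerun as concentration-response up to 20 uM; loss of signal versus acetonitrile control.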

Several values for one entry are separate records, joined by “and”; a condition that tells them apart may be missing. Identical values can stand only once. Records with an inconclusive call do not appear. A structure can be active in one record and inactive in another. Activity calls are given as the source filed them. Rule for the calls, unless noted: active = hit-call score of the fitted dose curve at least 0.9, where 1 is the maximum; inactive = score below 0.9.

This passage reports outcome and AC50 results from PubChem BioAssay (EPA / NIEHS).

human CYP1A2, CYP1A2 (gene 1544), sequence (P05177 whole entry, looked up): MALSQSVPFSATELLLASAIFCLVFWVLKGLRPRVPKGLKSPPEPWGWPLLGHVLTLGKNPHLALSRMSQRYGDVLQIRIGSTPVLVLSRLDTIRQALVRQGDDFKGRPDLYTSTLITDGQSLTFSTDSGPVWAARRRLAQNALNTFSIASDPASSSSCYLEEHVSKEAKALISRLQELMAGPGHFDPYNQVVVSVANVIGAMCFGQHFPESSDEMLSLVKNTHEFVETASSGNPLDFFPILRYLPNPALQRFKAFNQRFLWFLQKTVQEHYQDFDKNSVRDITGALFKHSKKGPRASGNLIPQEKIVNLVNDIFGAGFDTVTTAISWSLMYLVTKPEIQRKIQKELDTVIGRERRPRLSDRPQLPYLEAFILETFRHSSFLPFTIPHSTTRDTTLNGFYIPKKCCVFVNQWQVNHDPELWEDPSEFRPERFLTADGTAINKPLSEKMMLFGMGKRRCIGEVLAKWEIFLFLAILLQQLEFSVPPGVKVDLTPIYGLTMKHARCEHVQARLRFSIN
Cytochrome P450 3A4 (Homo sapiens), sequence (P08684 whole entry, looked up): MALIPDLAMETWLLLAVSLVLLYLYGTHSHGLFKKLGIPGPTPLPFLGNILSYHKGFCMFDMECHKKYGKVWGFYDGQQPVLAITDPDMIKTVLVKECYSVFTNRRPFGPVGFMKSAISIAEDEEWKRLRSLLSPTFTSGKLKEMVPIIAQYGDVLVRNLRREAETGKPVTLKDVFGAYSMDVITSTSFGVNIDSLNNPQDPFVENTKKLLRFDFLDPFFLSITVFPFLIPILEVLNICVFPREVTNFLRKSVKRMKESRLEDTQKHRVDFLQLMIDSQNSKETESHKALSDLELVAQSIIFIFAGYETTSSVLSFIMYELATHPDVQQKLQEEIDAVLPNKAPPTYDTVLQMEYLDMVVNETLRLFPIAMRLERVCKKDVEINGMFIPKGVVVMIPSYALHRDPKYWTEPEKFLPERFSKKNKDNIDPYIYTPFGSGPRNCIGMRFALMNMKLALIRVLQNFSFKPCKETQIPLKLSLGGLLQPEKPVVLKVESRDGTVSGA
human CYP2B6, CYP2B6 (gene 1555), sequence (P20813 whole entry, looked up): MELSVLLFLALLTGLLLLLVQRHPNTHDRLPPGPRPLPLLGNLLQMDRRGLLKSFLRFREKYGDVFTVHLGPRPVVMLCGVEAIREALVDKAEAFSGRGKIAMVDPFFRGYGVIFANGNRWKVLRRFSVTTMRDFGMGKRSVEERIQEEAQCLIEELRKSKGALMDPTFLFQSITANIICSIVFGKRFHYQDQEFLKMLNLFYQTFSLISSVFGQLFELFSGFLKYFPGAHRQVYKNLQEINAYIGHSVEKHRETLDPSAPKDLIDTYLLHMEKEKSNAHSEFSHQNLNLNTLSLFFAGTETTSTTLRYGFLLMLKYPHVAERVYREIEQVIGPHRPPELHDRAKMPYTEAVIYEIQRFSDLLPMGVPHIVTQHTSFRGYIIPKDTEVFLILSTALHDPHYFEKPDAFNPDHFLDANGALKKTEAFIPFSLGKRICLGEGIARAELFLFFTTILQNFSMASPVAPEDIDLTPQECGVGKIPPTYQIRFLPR
human CYP19A1, CYP19A1 (gene 1588), sequence (P11511 whole entry, looked up): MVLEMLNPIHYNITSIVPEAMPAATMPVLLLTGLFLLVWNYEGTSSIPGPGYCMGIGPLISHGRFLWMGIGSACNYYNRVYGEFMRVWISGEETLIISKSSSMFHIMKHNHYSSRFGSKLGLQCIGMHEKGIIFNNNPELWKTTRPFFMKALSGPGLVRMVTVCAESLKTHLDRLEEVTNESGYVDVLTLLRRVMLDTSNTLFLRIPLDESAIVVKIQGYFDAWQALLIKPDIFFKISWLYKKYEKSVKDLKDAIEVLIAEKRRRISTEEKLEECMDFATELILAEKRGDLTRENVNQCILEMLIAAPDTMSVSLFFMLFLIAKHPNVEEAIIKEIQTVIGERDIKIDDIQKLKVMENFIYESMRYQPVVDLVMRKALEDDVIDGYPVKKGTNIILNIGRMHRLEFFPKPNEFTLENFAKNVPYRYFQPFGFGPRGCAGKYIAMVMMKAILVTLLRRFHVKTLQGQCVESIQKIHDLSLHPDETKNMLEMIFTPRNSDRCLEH
human CYP2D6, CYP2D6 (gene 1565), sequence (P10635 whole entry, looked up): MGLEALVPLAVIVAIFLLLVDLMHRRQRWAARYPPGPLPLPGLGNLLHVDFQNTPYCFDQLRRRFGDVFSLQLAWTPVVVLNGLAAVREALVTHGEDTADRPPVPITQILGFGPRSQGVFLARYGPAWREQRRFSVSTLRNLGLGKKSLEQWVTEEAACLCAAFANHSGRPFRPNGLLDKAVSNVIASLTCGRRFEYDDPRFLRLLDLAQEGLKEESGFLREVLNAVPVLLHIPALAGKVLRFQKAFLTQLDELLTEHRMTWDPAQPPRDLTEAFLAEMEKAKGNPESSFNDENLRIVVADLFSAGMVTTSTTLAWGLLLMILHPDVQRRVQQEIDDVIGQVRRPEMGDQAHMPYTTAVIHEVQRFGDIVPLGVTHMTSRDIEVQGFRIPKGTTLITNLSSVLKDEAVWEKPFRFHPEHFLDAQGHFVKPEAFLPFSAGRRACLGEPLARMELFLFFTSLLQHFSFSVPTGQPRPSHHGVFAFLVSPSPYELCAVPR
Cytochrome P450 2C18 (Homo sapiens), sequence (P33260 whole entry, looked up): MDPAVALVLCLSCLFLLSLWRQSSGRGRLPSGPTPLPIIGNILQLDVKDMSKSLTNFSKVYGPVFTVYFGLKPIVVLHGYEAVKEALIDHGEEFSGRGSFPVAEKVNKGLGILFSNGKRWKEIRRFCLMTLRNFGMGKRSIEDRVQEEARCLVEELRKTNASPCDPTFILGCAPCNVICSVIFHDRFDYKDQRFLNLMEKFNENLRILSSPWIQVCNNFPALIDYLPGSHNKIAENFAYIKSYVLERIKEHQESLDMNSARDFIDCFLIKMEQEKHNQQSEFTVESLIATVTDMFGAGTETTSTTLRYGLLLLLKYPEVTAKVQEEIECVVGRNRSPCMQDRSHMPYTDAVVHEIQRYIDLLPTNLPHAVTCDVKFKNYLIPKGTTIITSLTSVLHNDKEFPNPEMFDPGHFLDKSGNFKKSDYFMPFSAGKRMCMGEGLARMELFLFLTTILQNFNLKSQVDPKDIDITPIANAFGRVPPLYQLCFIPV
human CYP2C8, CYP2C8 (gene 1558), sequence (P10632 whole entry, looked up): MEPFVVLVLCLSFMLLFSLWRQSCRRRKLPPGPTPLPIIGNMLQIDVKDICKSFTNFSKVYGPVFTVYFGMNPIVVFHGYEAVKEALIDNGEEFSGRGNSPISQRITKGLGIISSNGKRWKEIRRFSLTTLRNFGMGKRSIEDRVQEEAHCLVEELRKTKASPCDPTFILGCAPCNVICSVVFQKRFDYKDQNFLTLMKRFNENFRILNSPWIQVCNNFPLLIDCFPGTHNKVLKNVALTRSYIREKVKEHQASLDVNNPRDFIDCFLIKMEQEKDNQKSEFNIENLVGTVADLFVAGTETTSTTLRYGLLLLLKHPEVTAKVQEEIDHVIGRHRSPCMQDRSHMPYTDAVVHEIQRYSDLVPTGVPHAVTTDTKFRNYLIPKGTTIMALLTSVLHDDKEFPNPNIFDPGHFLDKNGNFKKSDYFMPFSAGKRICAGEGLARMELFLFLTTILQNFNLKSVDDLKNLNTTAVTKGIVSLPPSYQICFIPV
human CYP1A1, CYP1A1 (gene 1543), sequence (P04798 whole entry, looked up): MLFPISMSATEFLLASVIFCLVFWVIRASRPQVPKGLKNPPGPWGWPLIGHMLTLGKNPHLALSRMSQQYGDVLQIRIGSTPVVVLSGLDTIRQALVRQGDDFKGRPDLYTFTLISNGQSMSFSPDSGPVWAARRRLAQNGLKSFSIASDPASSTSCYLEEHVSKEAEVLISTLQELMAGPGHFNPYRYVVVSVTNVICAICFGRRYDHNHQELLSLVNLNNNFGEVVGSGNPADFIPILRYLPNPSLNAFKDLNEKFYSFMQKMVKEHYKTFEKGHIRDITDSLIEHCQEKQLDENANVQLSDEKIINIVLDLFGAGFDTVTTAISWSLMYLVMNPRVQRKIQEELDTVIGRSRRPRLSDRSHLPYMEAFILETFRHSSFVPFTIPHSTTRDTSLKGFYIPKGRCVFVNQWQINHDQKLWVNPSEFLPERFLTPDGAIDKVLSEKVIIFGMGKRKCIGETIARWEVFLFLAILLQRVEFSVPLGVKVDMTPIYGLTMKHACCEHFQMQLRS
rat CYP2A1, Cyp2a1 (gene 24894), sequence (P11711 whole entry, looked up): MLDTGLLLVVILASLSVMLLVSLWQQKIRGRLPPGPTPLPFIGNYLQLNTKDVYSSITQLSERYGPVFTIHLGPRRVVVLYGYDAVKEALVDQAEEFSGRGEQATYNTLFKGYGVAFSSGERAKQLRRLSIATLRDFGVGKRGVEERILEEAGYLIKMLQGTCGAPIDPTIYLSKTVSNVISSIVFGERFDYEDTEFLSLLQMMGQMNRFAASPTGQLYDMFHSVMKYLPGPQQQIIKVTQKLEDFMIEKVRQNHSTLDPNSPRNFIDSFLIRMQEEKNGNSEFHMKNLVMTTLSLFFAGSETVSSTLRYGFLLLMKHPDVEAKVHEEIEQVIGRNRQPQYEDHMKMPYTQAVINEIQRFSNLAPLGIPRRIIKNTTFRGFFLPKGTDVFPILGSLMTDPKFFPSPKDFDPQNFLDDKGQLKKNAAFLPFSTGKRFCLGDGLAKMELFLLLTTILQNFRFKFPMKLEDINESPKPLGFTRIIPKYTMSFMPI

Regarding `CCOc1nc(NC)nc(NC(=O)NS(=O)(=O)c2ccccc2C(=O)OC)n1`, the result in [1], in assay [2], in [3], in assay [4] and in assay [5] was inactive.

What is called AC50 is the midpoint of the concentration-response curve, whichever way the signal moves. For the compound `O=C(NC(=O)c1c(F)cccc1F)Nc1ccc(OC(F)(F)C(F)OC(F)(F)F)c(Cl)c1` (centres undefined), the result in [1], in assay [3], in assay [5] and in assay [6] was inactive. In addition, the AC50 in assay [2] was 8.44 µM (active); in assay [4], 9.75 µM (active).

Take `COC(=O)c1ccccc1S(=O)(=O)NC(=O)Nc1nc(C)nc(OC)n1`: the outcome in [1], in [3], in assay [4], in assay [5] and in assay [7] was inactive. The results for the AC50 in [2] and in [8] were 15.5 µM (active) and 5 µM (active), respectively.

As for `CCC(C)(NC(=O)c1cc(Cl)c(C)c(Cl)c1)C(=O)CCl` (centres undefined), the AC50 in assay [1] is 10.5 µM (active); in assay [2], 20 µM (active); in [3], 5.75 µM (active); in [4], 1.92 µM (active); in assay [5], 23.6 µM (active). Further, the outcome in [8] was inactive.

Regarding `CCN(CC)C(=O)SCc1ccc(Cl)cc1`, the result in [1], in assay [2], in assay [3], in assay [4] and in assay [5] was inactive. Also, in assay [8], the AC50 was 10 µM (active).

On to `Oc1ccc(Cl)cc1Cc1ccccc1`, for which the AC50 in assay [1] was 36.8 µM (active) [middle of 7 runs]; in [2], 27.2 µM (active) [middle of 7 runs]; in assay [3] it was 31.7 µM (active) [middle of 7 runs]; in [5], 29.4 µM (active) [middle of 7 runs]; in [9] it was 3.11 µM (active) and 2.49 µM (active); in assay [11], 7.66 µM (active) [middle of 6 runs]. Further, the AC50 in assay [13] is 6.87 µM (active); in assay [7], 10 µM (active); in [8] it was 3.27 µM (active) [middle of 7 runs]; in [15], 5.61 µM (active). The compound was classed as inactive in assay [9], in assay [10], in assay [12] and in assay [14].
